# p53null 32C kill: p53 null cell cytotoxicity, permissive temperature; 55,000 tested, 0.62% active; H1299-neo p53 null cells, ATP luminescence, 24 h, 32C; Potency, µM (series often up to 46.1 µM), for inactives: at the top dose activity change, negative = cytotoxicity, most hits filed as cytotoxic;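 note: potency is the fitted concentration of half-maximal effect; 0% = DMSO only and -100% = full killing by 100 µM tamoxifen; nearly all actives have a fitted effect of over 55% in size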
#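 H1299-neo (p53-null) cells, 600/well, were pre-incubated overnight at 37C, then exposed to compounds at up to 46 uM for 24 hr at 32C. Viability was measured as ATP content by luminescence, and AC50 values came from Hill fits.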
# S16 viability: S16 Schwann cell cytotoxicity; Potency, µM (titrated, usually from 57.5 µM), without a hit: top-dose activity change, negative = cytotoxicity, most hits filed as cytotoxic; 43,000 tested, 0.48% active; S16 Pmp22-F2sN Schwann cells viability, CellTiter-Glo, 24 h; AID 1508642; note: potency is the fitted concentration of half-maximal effect; % is set by controls: 0 for no effect and ±100 for the full control effect; nearly all actives have a fitted effect of over 65% in size
#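 Seed 500-1,000 S16 Pmp22-F2sN cells per well in phenol-red-free DMEM with 10% heat-inactivated FBS; pin-add 23 nL compound; incubate 24 h at 37C; add CellTiter-Glo, wait 15 min protected from light; read luminescence.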
# PMP22 txn prim: modulators of PMP22 gene transcription in S16 Schwann cells; S16 Pmp22-F2sN Schwann cells (luciferase reporters placed in the Pmp22 gene), FLuc/NLuc coincidence luminescence, 24 h; Potency, µM (highest dose often 57.5 µM), inactives show at the highest dose activity change, negative = inhibition, actives largely listed as inhibitors; 43,000 tested, 2% active; active = clear falling dose curves in both reporters; inconclusive = both reporters move, but less clearly or upward; inactive = either reporter flat; the % is the NLuc reporter signal; note: potency is the fitted concentration of half-maximal effect; % is set by controls: 0 for no effect and ±100 for the full control effect
#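 S16 Schwann cells carrying FLuc/NLuc coincidence reporter in the Pmp22 3' UTR treated with compound 24 h at 37C; FLuc then NLuc luminescence read sequentially by dual-luciferase reagents.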
# OvCa metastasis: blocks SKOV3ip1 adhesion and invasion in omental model. SKOV3ip1-GFP adhesion/invasion on 3D omental model, fluorescence. Potency, µM (highest dose often 45.8 µM), without a hit: at the highest dose activity change, negative = inhibition, actives largely listed as inhibitors. 46,000 tested, 0.1% active;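 note: potency is the fitted concentration of half-maximal effect; plate controls were DMSO wells for no effect and tomatine positive control wells for full effect; nearly all actives have a fitted effect of over 65% in size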
#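 Adhesion/invasion was scored as fixed GFP-labeled SKOV3ip1 cell counts (488/509 nm), normalized to DMSO and tomatine controls. Cancer cells in serum-free medium, with four compound doses (0.36-46 umol/L), sat 2 hr at RT then 16 hr at 37 C on a 48 hr fibroblast/mesothelial/ECM culture.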
# p53null 39C kill: kills p53 null cells at the nonpermissive temperature. H1299 p53-null (neo) cells, 39C, ATPlite viability, 24 h. Potency, µM (top dose mostly 46.1 µM), inactives show at the top dose activity, negative = cell killing, usual class: cytotoxic. 55,000 tested, 0.97% active;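 note: potency is the fitted concentration of half-maximal effect; 0% = DMSO only and -100% = full killing by 100 µM tamoxifen; nearly all actives have a fitted effect of over 50% in size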
#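 H1299 lung cancer cells, p53-null (H1299-neo) or expressing p53 A138V (H1299-p53A138V), were plated overnight at 37C, then exposed to compounds at up to 46 uM for 24 hr at 39C. Viability was read by ATP-based luminescence.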
# mTORC1 inh: reduces mTORC1 signaling in Tsc2 and p53 null MEF cells; Tsc2-/- p53-/- MEF, phospho-rpS6 immunofluorescence/PI, 24 h; Potency, µM (doses to about 38.3 µM), for the others: at the highest dose activity change, negative = inhibition, actives largely listed as inhibitors; 44,000 tested, 0.78% active;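 note: potency is the fitted concentration of half-maximal effect; plate controls were DMSO for no effect and rapamycin for full effect; nearly all actives have a fitted effect of over 50% in size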
#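 Plate MEFs (Tsc2-/-, p53-/-, empty vector) in DMEM/10% FBS; after 24 h add compound, incubate 24 h at 37 degree Celsius; fix in PFA/TX-100, block, stain phospho-rpS6 and 10 uM PI; scan at 488 nm; report % positive cells.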
# NLuc saturating: NanoLuc enzyme inhibition artifact for PMP22 screen; shares compounds with PMP22 txn prim; Secreted NLuc enzyme (filtered S16 cell medium), Nano-Glo luminescence; Potency, µM (highest dose often 57.5 µM), inactives show top-dose activity change, negative = inhibition, usual class: inhibitors; 690 tested, 4% active; note: potency is the fitted concentration of half-maximal effect; % is set by controls: 0 for no effect and ±100 for the full control effect
# NLuc Km ctr: inhibits NanoLuc under Km conditions, PMP22 counter-screen | shares compounds with PMP22 txn prim | secreted NLuc enzyme, coelenterazine luminescence, Km conditions | Potency, µM (titrated, usually from 57.5 µM), for inactives: top-dose activity change, negative = inhibition, actives largely listed as inhibitors | 690 tested, 5% active; note: potency is the fitted concentration of half-maximal effect; % is set by controls: 0 for no effect and ±100 for the full control effect
# FLuc counter: counter-screen for PMP22 expression modulators: firefly luciferase inhibition. shares compounds with PMP22 txn prim. purified P. pyralis FLuc, luminescence, 10 min. AID 1508640. Potency, µM (titrated, usually from 57.5 µM), inactives show top-dose activity, negative = inhibition, usual class: inhibitors. 690 tested, under 10 active; note: % of control where 0% means no effect
# Target sequence (P08659 whole entry, looked up): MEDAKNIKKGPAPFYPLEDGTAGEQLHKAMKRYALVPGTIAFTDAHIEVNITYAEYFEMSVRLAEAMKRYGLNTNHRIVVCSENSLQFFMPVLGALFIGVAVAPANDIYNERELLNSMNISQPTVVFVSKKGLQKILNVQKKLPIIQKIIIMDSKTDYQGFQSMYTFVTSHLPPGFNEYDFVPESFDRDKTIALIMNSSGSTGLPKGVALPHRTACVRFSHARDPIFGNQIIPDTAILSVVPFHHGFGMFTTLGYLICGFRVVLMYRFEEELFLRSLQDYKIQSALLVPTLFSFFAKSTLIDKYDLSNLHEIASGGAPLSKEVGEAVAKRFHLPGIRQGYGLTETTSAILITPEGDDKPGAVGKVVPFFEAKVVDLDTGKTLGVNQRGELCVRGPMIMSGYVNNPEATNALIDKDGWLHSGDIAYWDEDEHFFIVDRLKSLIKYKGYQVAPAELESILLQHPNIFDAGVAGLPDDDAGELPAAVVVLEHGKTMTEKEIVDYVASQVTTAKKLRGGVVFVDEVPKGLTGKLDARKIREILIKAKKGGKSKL
# S16 viab conf: S16 Schwann cell cytotoxicity, confirmatory | shares compounds with PMP22 txn prim | S16 Schwann cells viability, CellTiter-Glo ATP luminescence, 24 h | Potency, µM (doses to about 57.5 µM), for the others: at the top dose activity change, negative = viability loss, hits mostly cytotoxic | 690 tested, 7% active; note: potency is the fitted concentration of half-maximal effect; % is set by controls: 0 for no effect and ±100 for the full control effect
# PMP22 txn conf: PMP22 transcription modulation, confirmatory; shares compounds with PMP22 txn prim; S16 Schwann cells Pmp22-F2sN, dual luciferase, 24 h; Potency, µM (highest dose often 57.5 µM), for inactives: at the top dose activity change, negative = inhibition, hits mostly inhibitors; 690 tested, 22% active; AID 1508646; active = clear falling dose curves in both reporters; inconclusive = both reporters move, but less clearly or upward; inactive = either reporter flat; the % is the FLuc reporter signal; note: potency is the fitted concentration of half-maximal effect
# * = called active by the depositor; i = inactive; ? = inconclusive; . = not tested or not shown; [ ] = dose if it differs, or a comment. Sampled rows, rich in hits. Any-hit rate of the full collection: about 3.1%. Unless noted, calls come from the whole dose curve; as a rule, active = well fitted curve in the direction sought with a large enough effect; inconclusive = small, poorly fitted or top-dose-only effect, or another doubt; inactive = no such curve, though single readings can be large; an effect the other way counts as inactive or inconclusive.
SMILES,p53null 32C kill,S16 viability,PMP22 txn prim,OvCa metastasis,p53null 39C kill,mTORC1 inh,NLuc saturating,NLuc Km ctr,FLuc counter,S16 viab conf,PMP22 txn conf
COc1ccc(N2CCN(c3c4c(nc5nncn35)CCC4)CC2)cc1,-3.8%,-25.6%,13.4µM*,2.5%,-13.6%,?,?,0.0%,-7.6%,-8.3%,?
Cc1ccc(NS(=O)(=O)c2ccc3[nH]c4c(c3c2)CCCCCC4)cc1Cl,60.8%,-8.6%,?,?,15.0%,-18.4%,.,.,.,.,.
Cc1ccc(CCNC(=O)c2ccc(Nc3nc4ccccc4n4nnnc34)cc2)cc1,-6.3%,-9.6%,?,1.6%,-27.3%,1.0%,-12.6%,1.2%,-3.0%,24.3µM*,?
Cc1cccc(NC(=O)Cn2c(/C=C/c3ccccc3)nc3ccccc32)c1,.,.,.,.,0.1%[1.84 µM],.,.,.,.,.,.
Cc1ccc(CNC(=O)Cn2c(=O)n(-c3cccc(Cl)c3)c(=O)c3sc4ccccc4c32)cc1,?,5.4%,9.46µM*,i,6.9%,-5.4%,-6.9%,-3.3%,-3.6%,?,?
Clc1ccc(-c2noc3ncnc(NC4CCCCC4)c23)cc1,-3.8%,-0.5%,?,i,1.1%,-0.2%,-8.3%,-1.1%,-3.5%,-9.7%,?
O=C(NCCSc1c[nH]c2ccccc12)c1ccccc1Cl,1.2%,?,?,-2.1%,-2.0%,1.2%,?,?,-12.2%,1.2%,-24.6%
COc1ccc(CCNS(=O)(=O)c2c(C)nc3sc(C)cn3c2=O)cc1OC,6.2%,16.8%,-9.3%,3.8%,2.0%,-10.7%,.,.,.,.,.
CCOc1ccc(CN2C(=O)C(=O)c3cccc(C)c32)cc1OC,-0.6%,14.0%,11.3µM*,-5.1%,20µM*,-21.5%,?,?,-12.9%,-11.5%,?
COc1ccc(-c2noc(CSc3nnc(-c4ccncc4)n3-c3ccc(C)c(C)c3)n2)cc1,22.6%,-24.4%,12.6µM*,7.0%,?,-4.8%,?,?,-2.2%,?,?
Cn1c(=O)c2c(-c3ccccc3Br)n(C(C)(C)C)cc2n(C)c1=O,5.1%,0.6%,15.6µM*,6.6%,-9.5%,-6.7%,?,-15.5%,3.0%,?,-21.7%
COc1ccc2c(c1)CC[C@@H](CN(C)CC(=O)O)[C@H]2c1ccccc1,.,.,.,3.8%,.,.,.,.,.,.,.
CCc1cccc(C)c1NC(=O)c1nc2ccccc2nc1N1CCCCC1,7.6%,0.3%,?,-5.4%,-9.1%,-8.5%,-4.6%,?,1.7%,9.1%,-27.3%
O=c1ccn([C@@H]2O[C@H](CO)[C@H](O)[C@H]2O)c(=O)[nH]1,.,.,.,-9.2%,.,.,.,.,.,.,.
Cc1cccc(C)c1NC(=O)Cn1c(=O)n(Cc2ccc(C(=O)NCc3ccco3)cc2)c(=O)c2sccc21,?,-9.8%,?,-23.3%,?,?,.,.,.,.,.
COC(=O)N/N=C/c1c(C)nn(-c2cccc(Cl)c2)c1Cl,6.2%,.,.,.,.,.,.,.,.,.,.
CCCCOc1c(C(=O)c2c(F)cc(C)cc2F)cnc2n[nH]cc12,.,.,.,26.8%,.,.,.,.,.,.,.
COc1ccc(OC)c(CNS(=O)(=O)c2ccc3[nH]c4c(c3c2)CCCCC4)c1,8.7%,-18.3%,15µM*,14.4%,39.0%,-7.9%,-11.4%,?,1.6%,0.8%,-16.1%
Clc1cccc(-c2nnnn2Cc2cccnc2)c1Cl,.,.,.,-20.0%,.,.,.,.,.,.,.
COc1ccc(-c2noc(CSc3nnc(C)n3-c3ccc(C)cc3)n2)cc1OC,-12.1%,-17.7%,11.5µM*,i,-6.2%,4.3%,21.7µM*,13.7µM*,-15.8%,?,-44.4%
Cc1c(Cl)cccc1N1C(N)=C(C#N)C(c2cc(CN3CCOCC3)cs2)C2=C1CCCC2=O (configuration not stated),0.3%[9.22 µM],-5.6%,7.23µM*,i,-8.3%,-2.9%,?,?,-8.5%,-9.9%,-30.6%
COc1cccc(NC(=O)N(Cc2c[nH]c3ccccc23)C2CCCCCC2)c1,5.3%,-26.3%,20µM*,0.5%,?,-11.9%,15.3µM*,?,1.5%,14.4%,?
C[C@@H]1[C@H](C)CC[C@]2(C(=O)O)CC[C@]3(C)C(=CC[C@@H]4[C@@]5(C)CC[C@H](O)C(C)(C)[C@H]5CC[C@]43C)[C@@H]12,.,.,.,4.1%[92.2 µM],.,.,.,.,.,.,.
CCOc1ccc(OCC)c(NC(=O)CN(C)S(=O)(=O)c2ccc3c(c2)CCCC(=O)N3)c1,3.8%,-3.7%,20µM*,-6.8%,-21.8%,6.8%,-3.9%,-1.6%,0.3%,3.5%,-22.7%
COc1ccc(C(C)=O)cc1CSc1nc(Nc2ccc(F)c(F)c2)c2ccccc2n1,10.9%,-17.5%,17.8µM*,0.5%,-4.5%,-1.2%,?,?,-1.2%,0.0%,?
CC(C)c1ccc(NC(=O)N2CCN(c3ccc(Cl)c(Cl)c3)CC2)cc1,41.7%,-15.7%,11.3µM*,-22.7%,?,-18.0%,?,?,-18.2%,-13.9%,?
CCOc1ccc(-c2c(C)nn3c(C)c(C(=O)NCCN(C)C)cnc23)cc1OCC,1.4%,12.2%,-4.5%,-0.4%,19.4%,-7.1%,.,.,.,.,.
c1ccc2c(Oc3nc(Nc4ccc(N5CCOCC5)cc4)c4ncn(C5CCCCC5)c4n3)cccc2c1,.,.,.,-11.3%,.,.,.,.,.,.,.
